RORgamma inh – blocks mouse ROR gamma transcriptional activity; Drosophila S2 Gal4-RORgamma UAS-luciferase reporter, 20 h; Potency, µM (highest dose often 53.6 µM), without a hit: at the highest dose activity change, negative = inhibition, hits mostly inhibitors; 5.4% of 310,000 active; AID 2551; further: nearly all actives have a fitted effect of over 60% in size
Target sequence (P51450 whole entry, looked up, the tested form may be a part): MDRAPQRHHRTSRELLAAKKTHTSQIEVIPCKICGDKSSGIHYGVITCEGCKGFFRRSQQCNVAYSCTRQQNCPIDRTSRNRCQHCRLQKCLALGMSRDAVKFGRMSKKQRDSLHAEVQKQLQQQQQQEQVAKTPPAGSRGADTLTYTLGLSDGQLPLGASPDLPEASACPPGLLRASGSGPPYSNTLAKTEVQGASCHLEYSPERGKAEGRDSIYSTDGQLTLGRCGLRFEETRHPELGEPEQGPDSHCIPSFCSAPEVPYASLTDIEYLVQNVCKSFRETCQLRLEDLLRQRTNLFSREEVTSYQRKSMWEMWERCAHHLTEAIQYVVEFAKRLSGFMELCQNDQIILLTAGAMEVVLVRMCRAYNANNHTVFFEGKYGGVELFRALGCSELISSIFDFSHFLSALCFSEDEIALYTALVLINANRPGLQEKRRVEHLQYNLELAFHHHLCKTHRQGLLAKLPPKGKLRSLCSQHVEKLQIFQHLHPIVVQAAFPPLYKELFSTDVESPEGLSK
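Luciferase reporter read in Schneider cells carrying Gal4-RORγ (mouse) and UAS-Photinus luciferase; cells given compound 1 h before 700 uM copper sulfate induction, then incubated 20 h at ambient temperature.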
Gal4-VP16 FLuc – counter-screen for ROR gamma inhibitors: Gal4-VP16 reporter; Drosophila S2 Gal4-VP16 UAS-luciferase, luminescence, 20 h; 3.5% of 310,000 active; Potency, µM (doses to about 53.6 µM), inactives show top-dose activity, negative = inhibition, hits mostly inhibitors; AID 2546;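 further: Gal4-VP16 expression switched on by copper sulfate through the metallothionein promoter; nearly all actives have a fitted effect of over 50% in size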
DT40 TDP1 no CPT – qHTS for Inhibitors of human tyrosyl-DNA phosphodiesterase 1 (TDP1): qHTS in cells in absence of CPT | DT40 Tdp1-/- hTDP1 cells, no CPT, ATP luminescence, 48 h | Potency, µM (top dose mostly 46.2 µM), inactives show at the highest dose activity change, negative = growth inhibition, actives largely listed as inhibitors | 15% of 420,000 active | AID 686978, 2013; further: nearly all actives have a fitted effect of over 55% in size
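No-CPT arm: Tdp1-/-;hTDP1 DT40 cells (400/well) plus compounds, incubated ≥48 hr at 37 °C. Readout CellTiter-Glo luminescence.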
TDP1 inh – inhibitors of human tyrosyl-DNA phosphodiesterase TDP1; Q9NUW8; recombinant TDP1, AlphaScreen DNA substrate cleavage; Potency, µM (top dose mostly 130 µM), for the others: at the highest dose activity change, negative = inhibition, actives largely listed as inhibitors; 0.28% of 350,000 active; AID 485290; further: nearly all actives have a fitted effect of over 40% in size
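Recombinant E. coli-expressed Tdp1 (1 nM) preincubated with compound 15 min at RT, then 5'-biotin/3'-phosphotyrosine-FITC DNA substrate (15 nM) added for 5 min. AlphaScreen beads (10 ug/ml) added, 10 min RT; tyrosine-FITC cleavage read as signal loss.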
TDP1 cell CPT – DT40-hTDP1 cell growth loss with CPT; 12% of 420,000 active; chicken DT40 Tdp1-/-;hTDP1 cells + 20 nM CPT, ATP luminescence, 48 h; Potency, µM (series often up to 46.2 µM), for the others: top-dose activity change, negative = growth inhibition, usual class: inhibitors; further: nearly all actives have a fitted effect of over 55% in size
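Chicken DT40 Tdp1-/- cells stably complemented with human TDP1 were seeded at 400 cells/well in medium containing 20 nM camptothecin, exposed to pin-transferred compounds, and grown at 37 °C for at least 48 hr. Viability was read as ATP luminescence.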
An asterisk follows results filed as active; ? = inconclusive; / = not tested or not shown; [ ] = remark or other dose. Sampled rows, rich in hits. Any-hit rate of the full collection: about 19%. The call rests on the fitted dose curve; in most records, active means well fitted curve in the direction sought with a large enough effect; inconclusive means small, poorly fitted or top-dose-only effect, or another doubt; inactive means no such curve, though single readings can be large; an effect the other way counts as inactive or inconclusive. On the % scale 0 is the no-effect control and ±100 the full control effect; potency means the concentration at half of the fitted maximal effect.

SMILES	RORgamma inh	Gal4-VP16 FLuc	DT40 TDP1 no CPT	TDP1 inh	TDP1 cell CPT
CS(=O)(=O)c1cccc(S(=O)(=O)N2CCCCCC2)c1	-25%	12%	10%	3%	2%
O=C(CCC1N=C2c3ccccc3N=C(SCc3ccc(Cl)cc3)N2C1=O)NCc1ccco1 (stereo not given)	?	-14%	?	6%	?
COc1ccc(NC(=O)C2CC(=O)OC2c2ccccc2)cc1 (stereo not given)	7%	-1%	1%	-4%	-3%
COc1ccc(S(=O)(=O)N2CCOCC2)cc1NC(=O)Cc1sc(C)nc1-c1ccc(F)cc1	/	/	-29%	1%	-5%
Cc1ccccc1C1CC(c2ccc(F)cc2)Nc2nc(N)nn21 (stereo not given)	-12%	-16%	?	3%	21µM*
COc1cc(NC(=O)c2nnn(Cc3ccc(F)cc3)c2N)cc(OC)c1	/	/	-25%	-7%	?
COC(=O)C[C@@H]1C=C[C@H](NS(=O)(=O)c2cccc(F)c2)[C@@H](CO)O1	/	/	-6%	/	9%
CC(C)NC(=O)CCSc1nc(-c2ccc3c(c2)OCO3)cc(C(F)(F)F)n1	/	/	8.2µM*	-1%	13µM*
CCn1c(C)c(C)c2cc(C(=O)NCCc3cc(OC)c(OC)c(OC)c3)ccc21	/	/	3.7µM*	5%	4.1µM*
Cc1occc1C(=O)N/N=C/c1ccc[nH]1	/	/	7%	/	-13%
CCCc1ccc(C2C3=C(CC(C)(C)CC3=O)NC3=C2C(=O)c2ccccc23)cc1 (stereo not given)	-17%	-7%	16µM*	8%	21µM*
O=C1[C@@H]2CSC(c3ccc(C(F)(F)F)cc3)N2C(=O)N1c1ccccc1 (stereo not given in full)	/	/	-1%	-1%	-2%
C[C@@]12C(=O)Nc3ccc(F)cc3C(=O)N1[C@H]1c3ccccc3OC[C@@H]1[C@@H]2c1ccccc1	/	/	-10%	0%	?
COc1cc(CN(C(=O)Nc2ccccc2)c2ccccn2)cc(OC)c1OC	/	/	?	-2%	-26%
O=C1C[C@H](c2ccc(O)cc2)Oc2cc(O[C@@H]3O[C@H](CO)[C@@H](O)[C@H](O)[C@H]3O)cc(O[C@@H]3O[C@H](CO)[C@@H](O)[C@H](O)[C@H]3O)c21	/	/	3%	0%	7%
Cc1onc(-c2c(F)cccc2Cl)c1C(=O)Nc1nnc(-c2ccccc2)s1	14µM*	?	-29%	6%	?
COc1ccc(-c2[nH]nc3c2C(c2ccccc2OC(=O)N2CCOCC2)C(C#N)=C(N)O3)cc1 (stereo not given)	-29%	2%	-16%	6%	-18%
CCCn1c2c(c(O)c(C(=O)Nc3ncccc3O)c1=O)CCCC2	-5%	?	-13%	-7%	1%
CCO[C@H]1OC(C(=O)N2CCN(Cc3ccc4c(c3)OCO4)CC2)=C[C@@H](C2CCCCC2)[C@@H]1CCCO	?	-4%	16µM*	8%	15µM*
Cc1cc(C(=O)N2CCc3ccccc32)ccc1[N+](=O)[O-]	/	/	?	/	1%
COc1ccc(C2(C(=O)Nc3cc(C)on3)CCOCC2)cc1	-16%	0%	-25%	-2%	-17%
Cc1c(-c2ccc(Cl)cc2)[n+](=O)c(-c2ccccc2)cn1[O-]	-1%	-2%	?	5%	-8%
CC(=O)/C(=C\c1ccccc1)CC(=O)O	-3%	0%	5%	2%[56.1 µM]	1%
O=C(NCc1cccnc1)C1c2ccccc2C(=O)N1C1CCCCCC1 (stereo not given)	0%	-3%	-14%	-4%	-10%
COc1ccc(-c2cccc(C(=O)Nc3ccc(OC)c(OC)c3)c2)cc1	-1%	-17%	-20%	3%	-18%
SMILES	RORgamma inh	Gal4-VP16 FLuc	DT40 TDP1 no CPT	TDP1 inh	TDP1 cell CPT
COc1ccc(C(=O)NC(=S)NCc2ccco2)cc1OC	18µM*	16%[0.365 µM]	?	3%	-28%
COc1ccc(C2N=C(c3ccccc3)C(C)(C)N2O)cc1OC (stereo not given)	10µM*	-17%	?	-2%	?
Cc1cccc(S(=O)(=O)Nc2ccncc2)c1	9%	0%	16%	6%[0.0935 µM]	6%
COc1cccc(-c2cnc3c(NC=O)cc(-c4ccccc4)cn23)c1	/	/	5.2µM*	/	5.2µM*
Cc1ccc(OCCC(=O)NCCc2ccc(S(N)(=O)=O)cc2)cc1	28%	-2%	10%	2%	-5%
COC(=O)c1c(-c2ccc3ccccc3c2)csc1NC(=O)Cc1ccc(OC)c(OC)c1	?	?	13µM*	-2%	-74%
CCc1nc(SCC(=O)Nc2cc(OC)ccc2OC)c2c(C)c(C)sc2n1	-29%	0%	26µM*	/	18µM*
C=CCOC(=O)C1=C(C)NC(SCC(=O)Nc2ccc(C)c(Cl)c2)=C(C#N)C1c1ccco1 (stereo not given)	-28%[10 µM]	-18%	29µM*	3%	?
COc1cc(/C=C2/SC(=S)N(c3ccccc3)C2=O)ccc1Oc1nc(N2CCOCC2)nc(N2CCOCC2)n1	-4%	-17%	-13%	4%	8%
Cc1cccc(CNc2nc(-c3ccoc3)nc3ccccc23)c1	5%	3%	21µM*	?	?
COc1ccc(S(=O)(=O)N2CCCC(C(=O)Nc3ccc4c(c3)OCCO4)C2)cc1 (stereo not given)	?	16%	?	7%	21µM*
CC(Nc1nc(-c2cccc(Br)c2)cs1)c1nc2cc(Cl)c(N3CCCCC3)cc2n1CCOCCO (stereo not given)	-34%	-21%	?	/	?
COc1ccccc1NC(=S)NC(C)C(c1cccs1)N1CCOCC1 (stereo not given)	13µM*	?	?	2%	?
O=C(COCc1ccccc1)N[C@@H](Cc1ccc(O)cc1)C(=O)O	-20%	-4%	-5%	4%	-3%
N#Cc1ccc(C(=O)Nc2ccc3ccccc3c2)cc1	-30%	-2%	?	4%	?
Nc1ccc(Cn2ccc3c4c(N)nc(N)nc4ccc32)cc1	/	/	0.13µM*	/	?
Cc1[nH]n(-c2ccccc2)c(=O)c1C(=O)c1cccc(F)c1	-13%	1%	?	5%	?
Cc1ccccc1CS(=O)(=O)CCC(=O)N1CCN(c2ccc(N3CCOCC3)nn2)CC1	-22%	5%	-3%	0%	-1%
CC1Sc2ccc(S(=O)(=O)NCCc3ccccc3)cc2NC1=O (stereo not given)	1%	6%	23µM*	2%	21µM*
